Experimental findings from PubChem BioAssay are described below.

The nature of experiment [1]: optical density shifts of acrAB sulA E. coli – strain DRC41, OD650, 48 h, E. coli filamentation inducer project, primary screen (AID 1152).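 Also: E. coli MC1000 strain DRC41 lacking acrAB efflux pump and sulA.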 The following applies: higher = more signal, called active from +8 up or from −8 down.
A short description of experiment [2]: probe aLefty1 binding on compound microarray – biochemical, small-molecule microarray, 635/667 nm fluorescence, primary screen (AID 1153).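 Also: score merges spot fluorescence with signal-to-noise ratio from the scanned slide images.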 Particulars: higher = more signal.
Experiment [3] can be described thus: plasmodial surface anion channel blockers, osmotic lysis – cell-based, P. falciparum Indochina, OD700, 1 h, primary screen (AID 1154). The following applies: P. falciparum Indochina infected RBC osmotic lysis, higher = more signal, called active from +8 up or from −8 down.
Experiment [4] is described as follows: plasmodial surface anion channel blockers, osmotic lysis – cell-based, P. falciparum Indochina, OD700, 2 h, primary screen (AID 1155).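 Also: lysis reports solute entry through the parasite surface anion channel PSAC.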 Particulars: P. falciparum Indochina infected erythrocytes, higher = more signal, called active from +8 up or from −8 down.
The nature of experiment [5]: changes in parasitized red cell lysis, either direction – P. falciparum Indochina, OD700, 3 h, PSAC antagonist project, primary screen (AID 1156). Particulars: P. falciparum-infected erythrocytes, osmotic lysis, higher = more signal, called active from +8 up or from −8 down.
The nature of experiment [6]: plasmodial surface anion channel blockers, osmotic lysis – cell-based, P. falciparum Indochina, OD700, 18 h, primary screen (AID 1157). The following applies: P. falciparum Indochina infected erythrocytes, osmotic lysis OD700, 18 h; higher = more signal, called active from +8 up or from −8 down.
Experiment [7] in a line: S6 kinase pathway phospho-S6 level changes – cell-based, A549, cytoblot, luminescence, serum-stimulated, primary screen (AID 1158).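 Also: serum-stimulated A549 lung adenocarcinoma cells; signal is phosphorylated S6 detected by cytoblot immunostaining with HRP secondary.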 The following applies: 5 h, higher = more signal.
The target of experiment [8] is NADPH oxidase 2 (Homo sapiens) (UniProt P04839). Put plainly: compounds shifting NOX2 Amplex Red fluorescence – cell-based, HEK293-NOX2, PMA-stimulated, NOX inhibitor project, primary screen (AID 1159). Also: test concentration not given here. Particulars: 45 min, higher = more signal, called active from +8 up or from −8 down.
The target in experiment [9] is NADPH oxidase 4 (Homo sapiens) (UniProt Q9NPH5). Put plainly: compounds shifting NOX4 Amplex Red fluorescence – cell-based, HEK293-NOX4, tetracycline-induced, NOX inhibitor project, primary screen (AID 1160). The following applies: HEK293-NOX4, Amplex Red H2O2 fluorescence, 45 min; higher = more signal, called active from +8 up or from −8 down.
Experiment [10] has as its target NADPH oxidase 5 (Homo sapiens) (UniProt Q96PH1). Put plainly: compounds shifting NOX5 Amplex Red fluorescence – cell-based, HEK293-NOX5, NOX inhibitor project, primary screen (AID 1161). Particulars: HEK293-NOX5, ionomycin, 45 min, higher = more signal.

Each structure is given as a SMILES string. The source made the active and inactive calls.

Sequence of NADPH oxidase 5 (Homo sapiens) (Q96PH1 whole entry, looked up): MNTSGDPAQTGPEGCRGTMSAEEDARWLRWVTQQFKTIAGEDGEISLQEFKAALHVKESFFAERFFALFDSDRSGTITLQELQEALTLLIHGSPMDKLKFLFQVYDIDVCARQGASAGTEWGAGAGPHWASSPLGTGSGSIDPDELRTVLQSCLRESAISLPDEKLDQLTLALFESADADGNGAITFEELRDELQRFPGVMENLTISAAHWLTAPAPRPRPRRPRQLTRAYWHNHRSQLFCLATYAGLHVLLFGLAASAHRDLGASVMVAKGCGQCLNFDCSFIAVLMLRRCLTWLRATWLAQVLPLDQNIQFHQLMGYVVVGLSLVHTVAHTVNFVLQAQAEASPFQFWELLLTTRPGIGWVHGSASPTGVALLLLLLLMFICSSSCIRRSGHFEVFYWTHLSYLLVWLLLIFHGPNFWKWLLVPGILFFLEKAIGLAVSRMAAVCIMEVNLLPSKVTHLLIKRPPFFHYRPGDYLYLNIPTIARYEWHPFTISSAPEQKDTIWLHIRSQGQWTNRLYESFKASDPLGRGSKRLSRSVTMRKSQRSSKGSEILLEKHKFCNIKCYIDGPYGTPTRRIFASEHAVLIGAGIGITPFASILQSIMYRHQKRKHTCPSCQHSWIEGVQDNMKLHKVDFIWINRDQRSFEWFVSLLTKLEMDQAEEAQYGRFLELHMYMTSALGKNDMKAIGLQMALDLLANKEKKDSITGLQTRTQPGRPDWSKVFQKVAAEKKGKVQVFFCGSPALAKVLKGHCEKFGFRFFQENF
Sequence of NADPH oxidase 4 (Homo sapiens) (Q9NPH5 whole entry, looked up): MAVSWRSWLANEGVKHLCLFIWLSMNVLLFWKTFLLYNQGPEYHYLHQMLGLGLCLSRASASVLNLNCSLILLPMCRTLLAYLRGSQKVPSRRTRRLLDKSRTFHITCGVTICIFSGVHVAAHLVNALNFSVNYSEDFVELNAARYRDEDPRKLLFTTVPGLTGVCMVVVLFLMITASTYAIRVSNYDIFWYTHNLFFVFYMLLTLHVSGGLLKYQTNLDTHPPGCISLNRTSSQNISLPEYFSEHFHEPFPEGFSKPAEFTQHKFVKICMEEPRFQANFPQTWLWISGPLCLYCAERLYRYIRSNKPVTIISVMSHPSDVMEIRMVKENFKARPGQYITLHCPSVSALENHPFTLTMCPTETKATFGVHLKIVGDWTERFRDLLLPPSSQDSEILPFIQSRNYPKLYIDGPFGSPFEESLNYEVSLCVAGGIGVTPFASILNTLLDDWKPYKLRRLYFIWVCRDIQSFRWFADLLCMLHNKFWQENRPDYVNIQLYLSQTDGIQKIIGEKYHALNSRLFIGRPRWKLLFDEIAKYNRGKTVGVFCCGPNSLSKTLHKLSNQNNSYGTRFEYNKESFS
Sequence of NADPH oxidase 2 (Homo sapiens) (P04839 whole entry, looked up): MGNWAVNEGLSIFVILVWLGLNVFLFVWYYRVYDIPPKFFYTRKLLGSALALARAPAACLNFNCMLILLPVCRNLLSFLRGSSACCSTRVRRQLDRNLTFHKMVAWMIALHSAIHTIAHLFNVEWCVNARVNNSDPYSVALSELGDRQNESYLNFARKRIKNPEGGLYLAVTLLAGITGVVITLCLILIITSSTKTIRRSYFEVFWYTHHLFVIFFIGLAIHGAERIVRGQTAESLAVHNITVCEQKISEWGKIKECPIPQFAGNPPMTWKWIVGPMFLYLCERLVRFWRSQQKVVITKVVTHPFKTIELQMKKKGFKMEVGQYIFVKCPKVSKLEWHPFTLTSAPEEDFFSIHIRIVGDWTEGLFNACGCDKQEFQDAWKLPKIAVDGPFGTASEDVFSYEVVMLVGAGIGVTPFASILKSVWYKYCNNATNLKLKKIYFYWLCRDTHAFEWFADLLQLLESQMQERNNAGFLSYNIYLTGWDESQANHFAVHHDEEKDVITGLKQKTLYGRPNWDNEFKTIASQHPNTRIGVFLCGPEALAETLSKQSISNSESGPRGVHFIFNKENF

`C=C(CCCC)C(=O)CC[C@@H](OC(=O)c1cccnc1)c1ccc(OCCO)cc1`: the z-score is -0.704 (inactive) in [1]; 20.2 (active) in experiment [3]; 4.63 (inactive) in experiment [4]; -0.367 (inactive) in [5]; 0.774 (inactive) in experiment [6]; -0.58 in experiment [7]. Also, the z-score in experiment [8] is -1.3 (inactive); in experiment [9], -0.918 (inactive); in experiment [10], -1.39. Also, in experiment [2], the composite z-score was determined as 0.178.

Take `Cc1ccc(C(C)CC(O)C2C=CC3C(=O)N(c4ccccc4)C(=O)C3N2Nc2ccc(C#N)cc2)o1` (stereo not given): the z-score in experiment [1] is 0.249 (inactive); in experiment [3] it was 7.4 (inactive); in experiment [4] it was 0.478 (inactive); in [5] it was 0.45 (inactive); in experiment [6], -0.397 (inactive); in [7] it was 0.729. Also, the z-score in experiment [8] is -2.43 (inactive); in [9] it was -3.34 (inactive); in [10], -2.6. The same compound came in with a composite z-score in experiment [2] of 0.198.

On to `CC=CC(O)C1C=CC2C(=O)NC(=O)C2N1Nc1ccccn1` (stereo not given), for which the z-score in experiment [1] was -0.576 (inactive); in [3], -0.335 (inactive); in experiment [4] it was -0.0554 (inactive); in [5] it was 0.0091 (inactive); in [6], 0.998 (inactive); in [7], -0.966. The figures for the z-score in experiment [8], in [9] and in experiment [10] were -1.39 (inactive), -1.87 (inactive) and -1.74, respectively. In [2], this compound displayed a composite z-score of -0.0061.

Take `C=CCNC(=O)[C@@H]1[C@H]2C(=O)O[C@H](c3ccccc3)[C@H](c3ccccc3)N2[C@H](c2ccc(O)cc2)[C@@]12C(=O)Nc1ccc(C#CCC(C(=O)OC)C(=O)OC)cc12`: the z-score in experiment [1] is -0.482 (inactive); in experiment [3], 5.99 (inactive); in [4] it was 0.792 (inactive); in experiment [5] it was 2.3 (inactive); in experiment [6], 0.319 (inactive); in [7], -0.45. The results for the z-score in experiment [8], in [9] and in experiment [10] were 1.97 (inactive), 0.448 (inactive) and 1.25, respectively. The composite z-score in [2] is -0.0544.

Regarding `CCCCC(=C=CC[C@H](O)c1ccc(OCCO)cc1)C[C@H](O)c1cc(Cl)cc(Cl)c1O`, the z-score in experiment [1] is -0.118 (inactive); in [3], 21.2 (active); in experiment [4], 5.19 (inactive); in [5], 1.56 (inactive); in [6], 1.73 (inactive); in [7], -0.476. The z-score in experiment [8] is 0.51 (inactive); in [9], -0.667 (inactive); in experiment [10] it was -1.49. In addition, the composite z-score in experiment [2] stood at 0.13.

Regarding `COCCOC(=O)N1C(=O)[C@@]2(c3cc(C#CCCO)ccc31)[C@H](c1ccccc1OCCO)N1[C@H](c3ccccc3)[C@H](c3ccccc3)OC(=O)[C@H]1[C@@H]2C(=O)N1CCCCCCC1`, the z-score in experiment [1] was 1.59 (inactive); in [3], 2.44 (inactive); in experiment [4] it was 0.0348 (inactive); in experiment [5] it was 0.431 (inactive); in [6] it was 0.951 (inactive); in [7], 0.626. Moreover, the z-score is 0.6 (inactive) in [8], 1.29 (inactive) in experiment [9] and 1.35 in [10]. For the same compound, the composite z-score in [2] came to 2.58.

For the compound `C=C[C@@H](OC)[C@H](OC(=O)Nc1ccc(SC)cc1)c1ccc(OCCO)cc1`, the z-score in experiment [1] was -3.28 (inactive); in experiment [3], 26.7 (active); in [4], 16.4 (active); in experiment [5], 2.11 (inactive); in [6] it was 1.78 (inactive); in [7] it was 0.285. The z-score in experiment [8] is 0.403 (inactive); in experiment [9], 0.357 (inactive); in experiment [10], 0.00434. In experiment [2], this compound displayed a composite z-score of 0.137.

Turning to `COc1ccc(C(O)C2C=CC3C(=O)N(c4ccccc4)C(=O)C3N2Nc2ccc(C(C)C)cc2)c2ccccc12` (stereo not given), the z-score in experiment [1] is -0.534 (inactive); in experiment [3], 1.68 (inactive); in [4], 1.35 (inactive); in experiment [5], 0.155 (inactive); in [6], 1.27 (inactive); in experiment [7] it was -1.09. In addition, the z-score in [8] is 0.373 (inactive); in experiment [9] it was -2.59 (inactive); in experiment [10], -3.17. In experiment [2], this compound showed a composite z-score of 0.4.

Turning to `[N-]=[N+]=NCc1ccccc1C[C@@]1(C(=O)N2CCCCC2)N=C(c2ccc(OCCCO)cc2)O[C@@H]1c1ccccc1CN=[N+]=[N-]`, the z-score in experiment [1] is 0.464 (inactive); in [3], 27.5 (active); in [4] it was 19.6 (active); in [5], 3.4 (inactive); in experiment [6], 2.31 (inactive); in experiment [7] it was -0.276. Moreover, the figures for the z-score in experiment [8], in [9] and in experiment [10] were -1.29 (inactive), -0.467 (inactive) and -0.859, respectively. Moreover, the composite z-score in experiment [2] is 0.254.

As to `C=C(C(=O)CC[C@H](OC(=O)c1ccccc1-c1ccccc1C(=O)O)c1ccccc1OCCO)C(C)C`, the z-score was 0.342 (inactive) in [1]; 6.14 (inactive) in experiment [3]; 1.12 (inactive) in [4]; 2.1 (inactive) in experiment [5]; 0.577 (inactive) in [6]; -0.549 in experiment [7]. Moreover, the z-score is 2.97 (inactive) in experiment [8], -0.13 (inactive) in experiment [9] and -1.51 in experiment [10]. The compound further yielded a composite z-score in experiment [2] of -0.0573.

For `CC(C)=CCCC(C)=CC(O)C1C=CC2C(=O)N(c3ccccc3)C(=O)C2N1Nc1ccccc1F` (stereo not given), the z-score was 0.404 (inactive) in experiment [1]; 1.7 (inactive) in experiment [3]; -0.389 (inactive) in experiment [4]; -0.391 (inactive) in [5]; -0.789 (inactive) in experiment [6]; -0.162 in experiment [7]. Further, the values for the z-score in experiment [8], in experiment [9] and in experiment [10] were -0.199 (inactive), -0.284 (inactive) and 0.83, respectively. For the same compound, in experiment [2], the composite z-score is -0.233.

In the case of `COCCOC(=O)N1C(=O)[C@@]2(c3cc(C#CCNC(N)=O)ccc31)[C@H](c1ccc(O)cc1)N1[C@H](c3ccccc3)[C@H](c3ccccc3)OC(=O)[C@H]1[C@@H]2C(=O)N1CCN(c2ncccn2)CC1`, the z-score in [1] is -0.279 (inactive); in experiment [3], 2.78 (inactive); in [4], 1.32 (inactive); in [5] it was 0.528 (inactive); in experiment [6], 0.973 (inactive); in experiment [7], -0.43. Besides, the z-score in experiment [8] is 1.23 (inactive); in experiment [9], -0.121 (inactive); in experiment [10], 1.13. For the same compound, the composite z-score in experiment [2] is -0.191.

In the case of `C=C(C)C1CCC(C(O)C2C=CC3C(=O)N(C)C(=O)C3N2Nc2cc(OC)c(OC)c(OC)c2)CC1` (stereo not given), the z-score was -1.67 (inactive) in experiment [1]; 0.541 (inactive) in [3]; 0.61 (inactive) in [4]; -0.256 (inactive) in experiment [5]; 0.901 (inactive) in [6]; -0.681 in experiment [7]. Besides, the figures for the z-score in experiment [8], in experiment [9] and in [10] were -1.86 (inactive), -2.78 (inactive) and -2.92, respectively. The composite z-score in experiment [2] stood at 0.361.
